# Screening data as filed in PubChem.
# This is one part of a sample in which hits are shown more often than they occur.
# Shiga inhibitor = blocks Shiga toxin action in Vero cells | AID 2315 | 9.2% of 290,000 active | Vero cells, Shiga toxin protein synthesis inhibition reporter | inhibition, % at 38.7 µM; in the data active = inhibition mostly above about 28%, no sharp cut-off; inactive = mostly below about 43%; note: 0% is about no effect
# AmpC inh detg = blocks E. coli AmpC beta-lactamase in detergent assay; P00811; AmpC hydrolysis of nitrocefin, absorbance 480 nm, 0.01% Triton; Potency, µM (series often up to 114 µM), for inactives: at the top dose activity change, negative = inhibition, usual class: inhibitors; 0.041% of 370,000 active;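 note: potency is the fitted concentration of half-maximal effect; 0% = no-compound wells and -100% = no-enzyme wells; nearly all actives have a fitted effect of over 25% in size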
# Target sequence (P00811 whole entry, looked up): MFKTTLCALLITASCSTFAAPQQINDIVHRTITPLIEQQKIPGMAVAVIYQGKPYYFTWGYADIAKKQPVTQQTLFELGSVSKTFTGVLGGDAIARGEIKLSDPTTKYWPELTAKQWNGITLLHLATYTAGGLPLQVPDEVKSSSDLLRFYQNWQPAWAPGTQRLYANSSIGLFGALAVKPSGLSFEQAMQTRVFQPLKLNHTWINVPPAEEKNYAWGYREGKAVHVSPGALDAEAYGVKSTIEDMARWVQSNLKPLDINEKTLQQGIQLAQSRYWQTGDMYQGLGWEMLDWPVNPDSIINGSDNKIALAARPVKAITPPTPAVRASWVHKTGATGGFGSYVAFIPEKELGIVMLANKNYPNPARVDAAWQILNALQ
#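 20 mM phosphate pH 7.0 + 0.01% (detergent screen) or 0.0001% Triton X-100; 5.3 nM AmpC reagent; cpd preinc 15 min RT; nitrocefin (800 uM stock) to start; A480 q20 s × 4 min; Activity was normalised to no-enzyme and no-compound control wells.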
# AmpC inh no detg = AmpC beta-lactamase inhibition without detergent. P00811. AmpC nitrocefin hydrolysis, absorbance 480 nm, 0.0001% Triton. Potency, µM (top dose mostly 57.1 µM), inactives show at the top dose activity change, negative = inhibition, most hits filed as inhibitors. 0.52% of 330,000 active. AID 485341;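 note: potency is the fitted concentration of half-maximal effect; plate controls were no compound for no effect and no enzyme for full effect; nearly all actives have a fitted effect of over 20% in size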
#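 20 mM phosphate pH 7.0 + 0.01% (detergent screen) or 0.0001% Triton X-100; 5.3 nM AmpC reagent; cpd preinc 15 min RT; nitrocefin (800 uM stock) to start; A480 q20 s × 4 min; Activity was normalised to no-enzyme and no-compound control wells.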
# NS1 function inh = influenza NS1 inhibition; Potency, µM (titrated, usually from 46.1 µM), for the others: at the top dose activity, positive = more growth; 0.4% of 270,000 active; AID 2326; calls by dose curve; note: potency is the fitted concentration of half-maximal effect; actives are rising curves; nearly all actives have a fitted effect of over 50% in size
#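 Growth recovery, yeast-based: influenza A NS1 expressed in S. cerevisiae causes slow growth, and suppressors are detected by OD600. The parent strain without NS1 is used as positive control.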
# CHX counter = affects cycloheximide protein synthesis inhibition readout, counter-screen; 12% of 300,000 active; cell reporter, cycloheximide protein synthesis inhibition counterscreen; AID 2314; max response, %; in the data active = max response mostly above about 13%, no sharp cut-off; inactive = mostly below about 14%; note: read at 38.3 µM for the half of the compounds with a filed dose; 0% is about no effect
# Numbers without * were called inactive; ? = inconclusive; . = no result given; + = active, no number; [ ] = another dose, or the depositor's remark. Unless noted, calls come from the whole dose curve; as a rule, active = well fitted curve in the direction sought with a large enough effect; inconclusive = small, poorly fitted or top-dose-only effect, or another doubt; inactive = no such curve, though single readings can be large; an effect the other way counts as inactive or inconclusive.
SMILES,Shiga inhibitor,AmpC inh detg,AmpC inh no detg,NS1 function inh,CHX counter
C=CCN1C(=O)C(CC(=O)NCC)SC1=Nc1ccccc1OC (configuration not stated),-7,2%,13%,0%,-1
Brc1ccc(-c2cn3c(n2)SCC3)cc1,100*,-9%,-9%,-7%,35*
Cc1ccc(-c2nnc(Nc3ccc(O)cc3)c3ccccc23)cc1S(=O)(=O)N1CCCCC1,.,-5%,.,.,.
Oc1c(C(O)(c2ccccc2)c2ccc3ccccc3c2O)ccc2ccccc12,.,.,.,-8%,.
CCc1ccc(CN(C)C(=O)CCc2nnc(COc3ccccc3)o2)cc1,81*,3%,148%,-5%,30*
COc1cccc(C(=O)NCCSc2ccc(C)cc2)c1,19,19%,-21%,-32%,21*
O=C1NC(c2ccc(O)cc2)Nc2ccccc21 (configuration not stated),16,-18%,-8%,13%,13*
CCN(C[C@H]1N[C@@](C)(C(=O)OC)[C@H]2C(=O)N(C)C(=O)[C@@H]12)C(=O)COc1ccccc1,.,.,-3%,.,.
COc1ccc(N(C)C(=O)c2ccc(NC(=O)CCS(=O)(=O)c3cccs3)cc2)cc1,13,-11%,-17%,0%,-3
CCOc1ccc(S(=O)(=O)Nc2cccc(C(=O)NCC(c3ccccc3)N(C)C)c2)cc1 (configuration not stated),.,-17%,-6%,.,.
O/N=C/c1ccccc1OCc1ccccc1F,38*,?,-23%,-16%,26*
Nc1cc(=O)[nH]c(SCC(=O)NCCC2=CCCCC2)n1,.,.,-43%,.,.
O=S(=O)(c1ccccc1)c1nc(-c2ccccc2)oc1N1CCCC1,42,8%,-18%[2.29 µM],9%,-4
Cc1ccc(OCC(=O)N(Cc2ccco2)c2c(N)n(Cc3ccccc3)c(=O)[nH]c2=O)cc1C,.,-9%,-25%,.,.
O=C(Nc1ccc2oc(-c3ccncc3)nc2c1)c1ccco1,48,3%,-17%,-44%,27*
O=S(=O)(c1ccc(Cl)cc1)c1nc(-c2ccccc2Br)oc1N1CCOCC1,.,1%,.,.,.
COc1ccc(-c2cc(C(=O)N3CCCCCC3)c3ccccc3n2)cc1,.,-6%,69%,.,.
O=C(CSc1nnc(-c2ccccc2Cl)o1)N1CCOCC1,93*,-3%,-3%,8%,36*
CCOC(=O)c1c(NC(=O)CSc2nnc(-c3c[nH]c4ccccc34)n2CCOC)sc2c1CCCC2,2,?,-7%,?,-2
COc1ccc(S(N)(=O)=O)cc1C(=O)N(C)CC(=O)Nc1ccc(N2CCOCC2)cc1,2,-2%,8%,2%,14
O=C(Nc1nc2ccc(F)cc2s1)c1cccc(S(=O)(=O)N2CCc3ccccc32)c1,35,-15%,-47%,13%,24*
Cc1ccc2oc3c(c(=O)c2c1)C(c1cccc(O)c1)N(c1ccccn1)C3=O (configuration not stated),13,-5%,3.5µM*,-121%,3
COC(=O)CSc1ncccc1-c1nc2ccccc2[nH]1,+,-10%,-22%,-3%,24*
COc1ccc(Nc2ncnc3onc(C)c23)cc1Cl,.,26%,.,.,.
Cc1csc(SCC(=O)Nc2ccc3c(c2)OCCO3)n1,75*,-5%,-29%,0%,42*
SMILES,Shiga inhibitor,AmpC inh detg,AmpC inh no detg,NS1 function inh,CHX counter
CCCOc1ccc(/C=N/Nc2ccc(C(=O)O)cc2)c(OCCC)c1,121*,-1%,-36%,.,38*
O=C(N/N=C/c1ccccc1OCC(=O)N1CCCC1)C(=O)Nc1ccccc1F,+,-8%,-15%,5%,33*
Cc1ccc(NC(=O)CC2Nc3ccccc3NC2=O)cc1Cl (configuration not stated),108*,?,-49%,-8%,28*
COC(=O)c1cccc(-n2nnnc2SCC(=O)Nc2nc3c(s2)CCCC3)c1,1,1%,-3%,8%,-3
Cc1cc(C(=O)COC(=O)CNC(=O)c2ccco2)c(C)n1Cc1ccco1,12,4%,-6%,-1%,11
CCOc1ccc(/C=C/c2nc(C#N)c(N3CCC(C)CC3)o2)cc1,.,23%,.,.,.
O=C(Nc1cccc(S(=O)(=O)N2CCCC2)c1)c1ccco1,.,.,-20%,.,.
CCOc1ccc(C(=O)NCC(=O)NCC(c2ccco2)N2CCCCC2)cc1 (configuration not stated),.,4%,1%,.,.
COc1ccc(Cc2nnc(Nc3ccc(Cl)cc3)[nH]c2=O)cc1,16,6%,-46%,4%,18*
O=C(CSc1nccn1Cc1ccco1)Nc1ccccc1,41*,0%,-18%,5%,32*
O=C(/C=C/Sc1ccccc1)c1ccccc1,182*,-2%,-21%,-33%,140*
CC(NC(=O)C(=O)Nc1c2c(nn1-c1ccc(F)cc1)CSC2)c1ccccc1 (configuration not stated),.,4%,.,.,.
O=C(NCc1ccco1)C(=O)N1CCCC1,-18,8%,-15%,0%,-3
O=C(O)c1cccc(N2C(=O)c3ccc4c5c(ccc(c35)C2=O)C(=O)N(c2cccc(C(=O)O)c2)C4=O)c1,3,-10%,-19%,10%,-2
COc1cccc(CSc2nc3ccncc3[nH]2)c1,50*,7%,-10%,21%,41*
CCOC(=O)Cc1nc(-c2cccc(C(F)(F)F)c2)no1,4,?,-25%,.,8
Cn1cnnc1SCC(=O)Nc1ncc([N+](=O)[O-])s1,.,.,-18%,.,.
CCN1CCN(c2c(S(=O)(=O)c3ccc(C)c(C)c3)cnc3ccc(F)cc23)CC1,-2,-7%,18%,5%,-1
COc1ccc2cc(C3CC(c4ccco4)=NN3S(=O)(=O)c3ccccc3)c(Cl)nc2c1 (configuration not stated),33*,2%,3%,?,17
O=C(Nc1scc(-c2ccccc2)c1C(=O)O)c1ccccc1F,24,?,-41%,-54%,22*
O=C(/C=C/c1ccco1)Nc1ccc2c(c1)OCCO2,69*,-3%,-25%,.,30*
COc1ccc(-c2cn(Cc3ccc(C(N)=O)cc3)c(-c3ccc(Cl)nc3)n2)cc1,.,?,0%,.,.
CNC(=O)C1Cc2ccccc2CN1S(=O)(=O)c1cccs1 (configuration not stated),-15,3%,-14%,4%,-2
O=C(NCCc1ccccc1)c1cc2ncc(Br)cn2n1,46,-10%,-21%,-3%,26*
O=C(Nc1nc2ccccc2[nH]1)C1CCN(S(=O)(=O)c2cccs2)CC1,13,4%,-25%,10%,14*
C=CC[C@H](CC(=O)OC(C)(C)C)C(=O)OC[C@@H]1CCCN1C(=O)[C@@H](CC=C)CC(=O)NCCO,.,.,153%,.,.
O=C(Nc1cccc(-n2cnnn2)c1)c1ccc(OC(F)(F)F)cc1,-11,-14%,-28%,-16%,-3
CCC(C)NC(=O)CSc1nc2ccsc2c(=O)n1NC(=O)c1ccccc1 (configuration not stated),33,-6%,-16%,1%,28
